The values that follow come from PubChem BioAssay.

Active and inactive are the calls of the source.

Test [1] can be described thus: compounds binding Alexa647 anti-His antibody – biochemical, small-molecule microarray, 635 nm fluorescence, artefact control for SMM control protein annotation, primary screen (AID 1128).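 Note: score merges feature fluorescence with signal-to-noise for each printed compound spot.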 The following applies: higher = more signal.
In test [2] the test system is Human papillomavirus type 1a E7 protein (residues 1-88). The test can be described thus: HPV1a E7 small-molecule binders, primary screen, biochemical, small-molecule microarray, residues 1-88, 635 nm (AID 1129). The following applies: small-molecule microarray binding, fluorescence 635 nm; higher = more signal.
Test [3] concerns the target Focal adhesion kinase 1 (Homo sapiens) (UniProt Q05397). Put plainly: PTK2 protein binding on printed compound slides – biochemical, small-molecule microarray, 635/667 nm fluorescence, BSA, DTT, primary screen (AID 1130).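 Note: composite of spot emission at 667 nm and signal to noise over triplicate slides.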 The conditions noted are these: 635 nm fluorescence, higher = more signal.
In test [4] the test system is Fibrinogen (Alexa647-labelled). Put plainly: Alexa647-fibrinogen binding to printed small molecules – biochemical, small-molecule microarray, 635/667 nm fluorescence, artefact control for SMM control-protein annotation, profiling panel (AID 1131).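 Note: z-score merges 667 nm fluorescence with per-spot signal-to-noise over triplicate slides.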 The conditions noted are these: fibrinogen-A647 binding fluorescence, higher = more signal.
Test [5] concerns the target Follistatin (Homo sapiens) (UniProt P19883). Put plainly: FST protein binding to printed compounds – biochemical, small-molecule microarray, 635/667 nm fluorescence, primary screen (AID 1132). The following applies: 635 nm fluorescence, higher = more signal.
The target of test [6] is Fibroblast growth factor 2 (Homo sapiens) (UniProt P09038). Put plainly: basic fibroblast growth factor binding to printed compounds – biochemical, small-molecule microarray, 635/667 nm fluorescence, primary screen (AID 1133). The following applies: FGF2, fluorescence 635/667, higher = more signal.
A short description of test [7]: JC-1 mitochondrial potential readout, lung cancer cells – cell-based, A549, JC-1 fluorescence, basal, 24 h, 100 nL, profiling panel (AID 1138).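 Note: A549 lung adenocarcinoma cells under basal conditions with no added stimulus; test concentration not given here.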 The conditions noted are these: higher = more signal.
A further test concerns Lefty1. The test can be described thus: Lefty1 protein binding to printed compounds – biochemical, small-molecule microarray, 635/667 nm fluorescence, primary screen (AID 1139). The following applies: fluorescence 635/667, higher = more signal.
The test system of test [8] is wheat germ agglutinin (Triticum aestivum), Alexa647-labelled. Put plainly: Alexa647-WGA lectin binding to printed small molecules – biochemical, small-molecule microarray, 635/667 nm fluorescence, artefact control for SMM control-protein annotation, profiling panel (AID 1140).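 Note: score merges 667 nm feature emission with signal to noise over triplicate slides.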 The conditions noted are these: WGA-A647 binding, 635 nm fluorescence, higher = more signal.

Test [9] concerns the target Luciferin 4-monooxygenase (Photinus pyralis) (UniProt P08659). The test can be described thus: inhibition of purified Photinus pyralis luciferase – biochemical, luminescence, purified enzyme, 2006 set, primary screen (AID 1141).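 Note: cell-free assay with purified firefly luciferase at 100 ng per well in PBS; test concentration not given here.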 The conditions noted are these: purified firefly luciferase, SteadyGlo luminescence, 30 min; higher = more signal, called active from +8 up or from −8 down.

Chain of Luciferin 4-monooxygenase (Photinus pyralis) (P08659 whole entry, looked up): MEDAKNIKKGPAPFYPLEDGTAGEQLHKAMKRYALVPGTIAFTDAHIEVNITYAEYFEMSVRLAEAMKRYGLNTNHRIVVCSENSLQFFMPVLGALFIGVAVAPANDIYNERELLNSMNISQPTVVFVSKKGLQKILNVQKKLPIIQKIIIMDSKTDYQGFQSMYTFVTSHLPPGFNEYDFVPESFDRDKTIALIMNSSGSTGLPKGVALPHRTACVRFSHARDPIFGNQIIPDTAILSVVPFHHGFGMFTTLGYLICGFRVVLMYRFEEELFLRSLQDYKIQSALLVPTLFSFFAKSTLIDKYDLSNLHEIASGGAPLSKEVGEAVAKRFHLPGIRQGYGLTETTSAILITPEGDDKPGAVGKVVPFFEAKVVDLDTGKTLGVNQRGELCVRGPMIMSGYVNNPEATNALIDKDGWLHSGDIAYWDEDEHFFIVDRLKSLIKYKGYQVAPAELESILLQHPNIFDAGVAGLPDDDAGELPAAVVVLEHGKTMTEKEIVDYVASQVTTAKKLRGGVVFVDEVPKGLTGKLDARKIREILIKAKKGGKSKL
Chain of Focal adhesion kinase 1 (Homo sapiens) (Q05397 whole entry, looked up): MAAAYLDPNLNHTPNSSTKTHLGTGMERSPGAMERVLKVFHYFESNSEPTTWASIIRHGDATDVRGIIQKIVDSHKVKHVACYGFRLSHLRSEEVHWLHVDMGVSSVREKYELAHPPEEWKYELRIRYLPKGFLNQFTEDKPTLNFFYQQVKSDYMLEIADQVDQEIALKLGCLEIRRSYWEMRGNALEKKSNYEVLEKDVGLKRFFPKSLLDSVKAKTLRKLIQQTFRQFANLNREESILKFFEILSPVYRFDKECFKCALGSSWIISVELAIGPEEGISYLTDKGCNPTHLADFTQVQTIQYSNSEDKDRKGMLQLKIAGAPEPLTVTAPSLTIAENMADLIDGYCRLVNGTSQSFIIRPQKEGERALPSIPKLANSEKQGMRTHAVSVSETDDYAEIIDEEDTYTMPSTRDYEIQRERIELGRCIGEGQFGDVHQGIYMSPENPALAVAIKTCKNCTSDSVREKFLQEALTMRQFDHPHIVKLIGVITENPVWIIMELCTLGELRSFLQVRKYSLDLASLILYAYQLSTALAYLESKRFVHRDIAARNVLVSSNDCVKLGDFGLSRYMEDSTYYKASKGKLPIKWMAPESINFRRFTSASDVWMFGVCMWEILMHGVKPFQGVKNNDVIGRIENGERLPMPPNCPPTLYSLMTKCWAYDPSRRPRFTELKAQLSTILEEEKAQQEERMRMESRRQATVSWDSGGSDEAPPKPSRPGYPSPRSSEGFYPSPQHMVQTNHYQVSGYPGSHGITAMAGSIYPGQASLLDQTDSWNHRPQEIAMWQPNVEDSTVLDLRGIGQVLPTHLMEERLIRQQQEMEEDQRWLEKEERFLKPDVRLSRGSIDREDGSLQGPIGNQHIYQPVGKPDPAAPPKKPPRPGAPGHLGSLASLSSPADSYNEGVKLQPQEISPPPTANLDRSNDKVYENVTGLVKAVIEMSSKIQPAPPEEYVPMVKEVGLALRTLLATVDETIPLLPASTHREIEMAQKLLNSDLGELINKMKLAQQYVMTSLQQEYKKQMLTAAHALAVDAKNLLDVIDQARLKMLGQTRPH
Chain of Follistatin (Homo sapiens) (P19883 whole entry, looked up): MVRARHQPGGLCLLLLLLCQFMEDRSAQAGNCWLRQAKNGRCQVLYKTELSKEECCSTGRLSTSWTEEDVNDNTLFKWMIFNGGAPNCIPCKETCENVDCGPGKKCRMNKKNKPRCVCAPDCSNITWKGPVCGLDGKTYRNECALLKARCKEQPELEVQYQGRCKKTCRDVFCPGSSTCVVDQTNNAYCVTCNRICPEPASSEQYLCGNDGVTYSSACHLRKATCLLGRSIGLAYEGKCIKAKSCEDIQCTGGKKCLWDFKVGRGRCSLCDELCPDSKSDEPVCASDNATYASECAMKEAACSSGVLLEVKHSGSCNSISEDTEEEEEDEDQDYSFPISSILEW
Chain of Fibroblast growth factor 2 (Homo sapiens) (P09038 whole entry, looked up): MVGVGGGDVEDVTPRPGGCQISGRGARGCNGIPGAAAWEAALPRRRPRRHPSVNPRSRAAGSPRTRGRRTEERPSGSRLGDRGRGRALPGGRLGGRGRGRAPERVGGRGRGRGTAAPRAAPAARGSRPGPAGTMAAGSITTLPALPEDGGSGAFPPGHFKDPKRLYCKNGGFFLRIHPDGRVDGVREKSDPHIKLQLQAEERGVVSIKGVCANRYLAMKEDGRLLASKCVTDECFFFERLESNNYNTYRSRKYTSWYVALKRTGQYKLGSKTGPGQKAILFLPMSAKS

For the molecule `CC(C)CNC(=O)[C@@H]1c2ccccc2C(=O)N(Cc2ccccc2Cl)[C@H]1c1ccc(CO)cc1`, the composite z-score in test [1] was 1.48; in [2], 0.844; in [3] it was 0.401; in test [4] it was -1.73; in test [5], -0.158; in test [6], 0.223. Further, the values for the composite z-score (in the test with Lefty1; in [8]) were -0.785 and -0.215, respectively. In addition, the z-score was 0.572 in test [7] and 0.686 (inactive) in [9].

On to `CCCCN1CC=CC23O[C@@H]4C=CCOC(=O)[C@@H]4[C@H]2C(=O)N(C(CO)C(C)C)[C@@H]3C1=O` (stereo not given in full), for which the composite z-score in [1] was -1.13; in test [2] it was -0.663; in test [3] it was -0.813; in test [4] it was -0.328; in test [5], 0.389; in [6], 0.126. The composite z-score was -0.12 in the test with Lefty1 and -0.708 in test [8]. Further, the z-score in [7] is 0.406; in test [9], -0.606 (inactive).

Turning to `C=C(COC)C(=O)CC[C@@H](OC(=O)c1cccnc1)c1cccc(OCCO)c1`, the composite z-score was -0.007 in [1]; 0.23 in test [2]; -0.437 in test [3]; -1.48 in test [4]; 1.29 in test [5]; 0.773 in [6]. Also, the composite z-score amounted to 1.19 in the test with Lefty1 and 0.981 in test [8]. Besides, the figures for the z-score in [7] and in [9] were 0.525 and -2.86 (inactive), respectively.

With `COc1ccc([Si](C)(C)[C@H]2[C@H](CCO)O[C@@]3(C(=O)N(Cc4ccc(N5CCOC5=O)cc4)c4ccccc43)[C@@H]2C)cc1`, the composite z-score is 0.965 in test [1]; 0.516 in test [2]; 0.5 in [3]; 0.45 in test [4]; -0.11 in [5]; -0.271 in [6]. For the same molecule, the composite z-score in the test on Lefty1 was 0.263; in test [8] it was 0.433. Besides, the z-score in test [7] is 0.533; in test [9], -0.605 (inactive).

As for `COCCOC(=O)N1C(=O)[C@@]2(c3cc(C#CCC(C(=O)OC)C(=O)OC)ccc31)[C@H](c1ccc(OCCO)cc1)N1[C@H](c3ccccc3)[C@H](c3ccccc3)OC(=O)[C@H]1[C@@H]2C(=O)N1CCCCCCC1`, the composite z-score in test [1] amounted to 1; in test [2], 1.21; in test [3] it was 0.899; in test [4] it was 0.686; in [5], 1.5; in [6], 0.614. Besides, the composite z-score came out at 0.958 in the test with Lefty1 and 1.37 in test [8]. Further, the figures for the z-score in [7] and in test [9] were -0.83 and -1.62 (inactive), respectively.

Take `C=C(/C(=C/C[C@H](OC(=O)c1ccncc1)c1ccccc1OCCO)c1cc(C(=O)OC)ccc1OC)C(C)C`: the composite z-score in test [1] was 0.32; in test [2] it was 1.08; in test [3] it was -0.145; in test [4], 0.314; in test [5], 1.07; in test [6], 1.39. Besides, the composite z-score in the test on Lefty1 came to 0.67; in test [8] it was 0.351. Also, the results for the z-score in test [7] and in [9] were -0.032 and -0.538 (inactive), respectively.

Turning to `N[C@@H](Cc1ccccc1)Cn1cc(C2(O)CCCCC2)nn1`, the composite z-score was 0.124 in test [1]; 0.062 in [2]; 0.0655 in test [3]; 0.556 in test [4]; 0.0725 in test [5]; -0.445 in test [6]. The composite z-score in the test with Lefty1 amounted to 0.333; in test [8], 0.128. In addition, the z-score in [7] is 0.375; in [9], -0.377 (inactive).

`CC1CC/C=C\[C@H]2OC34C=CCN(CCN5CCOCC5)C(=O)[C@H]3N(CCCCCCO)C(=O)[C@@H]4C2C(=O)O1` (stereo not given in full): the composite z-score was -0.37 in [1]; -0.986 in test [2]; -0.411 in test [3]; -2.12 in test [4]; 0.0859 in test [5]; -0.649 in test [6]. Further, the results for the composite z-score (with Lefty1; in test [8]) were -0.259 and -0.7, respectively. The z-score is 0.746 in [7] and -0.934 (inactive) in test [9].

For `COCCOC(=O)N1C(=O)[C@@]2(c3cc(C#CCC(C(=O)OC)C(=O)OC)ccc31)[C@H](C(N)=O)[C@H]1C(=O)O[C@H](c3ccccc3)[C@H](c3ccccc3)N1[C@@H]2c1ccc(OCCO)cc1`, the composite z-score in test [1] came out at 1.37; in test [2], 1.22; in [3] it was 0.985; in test [4] it was 0.923; in test [5], 1.25; in [6] it was 1.1. Further, the figures for the composite z-score (in the test on Lefty1; in test [8]) were 0.596 and 0.762, respectively. Moreover, the z-score in [7] is -1.07; in test [9], -0.409 (inactive).

With `O=C1C2C=CC(C(O)C(c3ccccc3)c3ccccc3)N(Nc3ccccc3)C2C(=O)N1c1ccccc1` (stereo not given), the composite z-score in test [1] came out at 0.59; in test [2], 1.28; in [3], 0.175; in test [4], 1.03; in test [5], 1.29; in test [6], 0.472. Besides, the composite z-score in the test on Lefty1 stood at 0.707; in [8], 0.882. Besides, the z-score in test [7] was 0.0105; in test [9], -1.05 (inactive).

Regarding `NC(=O)NCC#Cc1ccc2c(c1)[C@]1(C(=O)N2)[C@H](C(=O)Nc2nc3ccccc3s2)[C@H]2C(=O)O[C@H](c3ccccc3)[C@H](c3ccccc3)N2[C@@H]1c1ccc(OCCO)cc1`, the composite z-score is -0.497 in test [1]; 0.094 in [2]; 0.268 in [3]; -0.3 in test [4]; 1.37 in [5]; 0.746 in test [6]. Moreover, the composite z-score was -0.276 in the test on Lefty1 and 0.441 in [8]. Also, the z-score is -2.21 in test [7] and -1.96 (inactive) in [9].

Regarding `CCCCC(=C=CC[C@@H](O)c1cccc(OCCO)c1)CCO`, the composite z-score in [1] was -0.378; in [2], -0.437; in [3] it was -0.0962; in test [4], 0.449; in test [5], 0.242; in test [6] it was 0.154. In addition, the composite z-score in the test on Lefty1 worked out at 0.448; in [8], 0.771. The z-score in test [7] is 0.613; in [9] it was -0.656 (inactive).

For `COC(=O)C1=CC(CCCO)=CC(C2CC2)N(Cc2cccc(OC(F)(F)F)c2)C=C1C(=O)OC` (stereo not given), the composite z-score in [1] is 1; in [2] it was 0.846; in test [3], 1.03; in test [4], 0.884; in test [5], 0.0058; in test [6], -0.653. The composite z-score in the test with Lefty1 came out at 0.126; in test [8], 0.824. Moreover, the z-score in test [7] is 1.1; in [9] it was 0.189 (inactive).

Consider `C=CCC(OC(C)=O)[C@@H]1[C@@H](N(Cc2cccc3ccccc23)C(=O)c2ccc(C)cc2)c2cc(OCCCO)ccc2N1C(=O)c1ccc2ccccc2n1` (stereo not given in full), for which the composite z-score was -0.24 in [1]; 0.098 in [2]; 0.348 in [3]; 0.682 in [4]; 0.584 in [5]; 0.0013 in [6]. The composite z-score with Lefty1 was found to be 0.644; in test [8] it was 0.391. Besides, the z-score in test [7] is 0.644; in test [9], -1.05 (inactive).
